Experimental data: the supplement of paper PMC10849652
Of roughly 7,900 targets only a part is listed; those with a hit were picked by preference. About 0.6% of all pairs of compound and target were hits.

Compound: CC(C)C1=C2N=C(C=C(N2N=C1)NCC3=CC=CC=C3)NCCCCCCN
Assay: log2 fold change, soluble protein after heating vs DMSO (PISA); higher = thermal stabilisation; K562 cells, 10 uM, 30 min; active = over 0.2 and 3.5 SD of the protein, either way, in both replicates (recomputed)
Summary of the method: (§1)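 Soluble protein was quantified by TMTpro 16plex LC-MS/MS after channel sums were equalised. It was obtained as the supernatant after 21,000xg for 90 min from pooled aliquots of K562 cells (2×10^6 cells/mL, 10 μM compound, 30 min) heated for 3 min across 48°C-58°C and extracted in PBS with 0.5% NP-40 at 4°C. Thermal stability values are relative to control samples and come from duplicates. They are given as log2 fold changes.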

Chain of UniProt P49448 (P49448 whole entry, looked up): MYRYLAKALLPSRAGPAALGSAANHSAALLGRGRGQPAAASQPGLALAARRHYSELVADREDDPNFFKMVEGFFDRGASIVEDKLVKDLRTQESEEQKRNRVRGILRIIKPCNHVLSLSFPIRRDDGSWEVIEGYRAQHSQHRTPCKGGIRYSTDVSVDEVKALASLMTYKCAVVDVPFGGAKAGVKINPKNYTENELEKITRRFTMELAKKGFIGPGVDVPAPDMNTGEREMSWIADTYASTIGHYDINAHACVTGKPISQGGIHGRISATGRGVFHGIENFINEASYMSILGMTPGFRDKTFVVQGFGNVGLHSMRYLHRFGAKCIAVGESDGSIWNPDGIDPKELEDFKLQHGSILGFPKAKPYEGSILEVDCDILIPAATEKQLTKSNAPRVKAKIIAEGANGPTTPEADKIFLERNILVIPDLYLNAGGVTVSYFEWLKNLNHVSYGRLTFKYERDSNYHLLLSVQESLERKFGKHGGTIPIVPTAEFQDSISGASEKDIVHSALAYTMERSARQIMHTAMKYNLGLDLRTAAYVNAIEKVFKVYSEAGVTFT
Chain of UniProt Q92538 (Q92538 whole entry, looked up): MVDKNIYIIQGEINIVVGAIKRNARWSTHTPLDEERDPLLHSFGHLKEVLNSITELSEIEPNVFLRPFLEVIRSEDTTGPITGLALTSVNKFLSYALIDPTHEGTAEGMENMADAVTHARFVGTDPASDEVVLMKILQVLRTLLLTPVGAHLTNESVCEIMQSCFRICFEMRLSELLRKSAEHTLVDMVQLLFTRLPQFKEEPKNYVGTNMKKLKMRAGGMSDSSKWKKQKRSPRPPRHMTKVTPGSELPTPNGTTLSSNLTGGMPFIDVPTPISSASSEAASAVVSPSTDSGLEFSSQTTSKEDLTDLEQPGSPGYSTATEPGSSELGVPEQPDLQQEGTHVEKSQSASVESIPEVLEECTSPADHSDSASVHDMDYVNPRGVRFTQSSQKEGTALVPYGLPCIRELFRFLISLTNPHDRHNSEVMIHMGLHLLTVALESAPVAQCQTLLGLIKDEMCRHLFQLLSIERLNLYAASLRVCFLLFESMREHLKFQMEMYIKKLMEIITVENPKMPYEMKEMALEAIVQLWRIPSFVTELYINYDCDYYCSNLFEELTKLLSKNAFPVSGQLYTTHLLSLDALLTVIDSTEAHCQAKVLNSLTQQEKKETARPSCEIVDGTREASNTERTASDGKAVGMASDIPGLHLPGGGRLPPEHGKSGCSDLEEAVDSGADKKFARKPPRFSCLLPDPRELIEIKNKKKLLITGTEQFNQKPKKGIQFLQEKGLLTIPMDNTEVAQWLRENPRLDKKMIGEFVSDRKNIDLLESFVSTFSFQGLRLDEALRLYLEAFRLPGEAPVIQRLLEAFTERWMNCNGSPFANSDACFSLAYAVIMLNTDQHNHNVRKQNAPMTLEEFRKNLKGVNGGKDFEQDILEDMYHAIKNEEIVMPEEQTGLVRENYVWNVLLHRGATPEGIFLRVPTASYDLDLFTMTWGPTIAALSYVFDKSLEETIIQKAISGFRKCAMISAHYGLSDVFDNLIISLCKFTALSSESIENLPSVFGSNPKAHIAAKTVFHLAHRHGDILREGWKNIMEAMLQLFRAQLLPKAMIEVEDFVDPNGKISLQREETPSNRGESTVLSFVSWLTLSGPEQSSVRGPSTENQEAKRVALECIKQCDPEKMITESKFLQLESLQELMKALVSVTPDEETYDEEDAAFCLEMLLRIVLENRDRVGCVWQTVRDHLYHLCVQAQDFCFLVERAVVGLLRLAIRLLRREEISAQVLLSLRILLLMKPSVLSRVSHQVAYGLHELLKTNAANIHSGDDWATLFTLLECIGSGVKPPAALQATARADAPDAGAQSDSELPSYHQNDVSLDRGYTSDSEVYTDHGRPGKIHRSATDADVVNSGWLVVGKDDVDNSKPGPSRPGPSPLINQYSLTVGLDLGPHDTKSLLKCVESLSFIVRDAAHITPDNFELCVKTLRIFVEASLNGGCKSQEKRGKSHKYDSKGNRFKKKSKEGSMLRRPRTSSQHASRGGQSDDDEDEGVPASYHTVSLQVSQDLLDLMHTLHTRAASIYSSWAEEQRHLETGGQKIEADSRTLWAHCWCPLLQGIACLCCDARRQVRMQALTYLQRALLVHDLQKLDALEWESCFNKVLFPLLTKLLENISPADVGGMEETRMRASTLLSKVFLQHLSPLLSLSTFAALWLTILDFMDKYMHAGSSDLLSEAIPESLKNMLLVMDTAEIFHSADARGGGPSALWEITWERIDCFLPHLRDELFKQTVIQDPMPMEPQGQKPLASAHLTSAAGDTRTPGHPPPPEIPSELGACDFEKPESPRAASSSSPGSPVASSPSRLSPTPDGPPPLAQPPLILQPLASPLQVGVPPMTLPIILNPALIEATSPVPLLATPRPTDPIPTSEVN
Chain of UniProt Q53FT3 (Q53FT3 whole entry, looked up): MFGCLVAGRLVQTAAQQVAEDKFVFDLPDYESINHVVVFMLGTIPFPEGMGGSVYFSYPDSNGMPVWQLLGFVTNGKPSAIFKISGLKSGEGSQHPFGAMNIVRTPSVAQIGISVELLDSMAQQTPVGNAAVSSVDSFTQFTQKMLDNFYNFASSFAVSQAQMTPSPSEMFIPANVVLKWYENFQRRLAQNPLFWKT
Chain of UniProt Q00688 (Q00688 whole entry, looked up): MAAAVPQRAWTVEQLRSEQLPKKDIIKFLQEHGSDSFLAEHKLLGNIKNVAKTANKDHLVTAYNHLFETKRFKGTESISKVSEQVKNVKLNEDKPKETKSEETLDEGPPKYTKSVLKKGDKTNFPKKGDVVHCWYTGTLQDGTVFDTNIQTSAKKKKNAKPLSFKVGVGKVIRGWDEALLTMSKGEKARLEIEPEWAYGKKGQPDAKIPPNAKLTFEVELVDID
Chain of UniProt Q8WUI4 (Q8WUI4 whole entry, looked up): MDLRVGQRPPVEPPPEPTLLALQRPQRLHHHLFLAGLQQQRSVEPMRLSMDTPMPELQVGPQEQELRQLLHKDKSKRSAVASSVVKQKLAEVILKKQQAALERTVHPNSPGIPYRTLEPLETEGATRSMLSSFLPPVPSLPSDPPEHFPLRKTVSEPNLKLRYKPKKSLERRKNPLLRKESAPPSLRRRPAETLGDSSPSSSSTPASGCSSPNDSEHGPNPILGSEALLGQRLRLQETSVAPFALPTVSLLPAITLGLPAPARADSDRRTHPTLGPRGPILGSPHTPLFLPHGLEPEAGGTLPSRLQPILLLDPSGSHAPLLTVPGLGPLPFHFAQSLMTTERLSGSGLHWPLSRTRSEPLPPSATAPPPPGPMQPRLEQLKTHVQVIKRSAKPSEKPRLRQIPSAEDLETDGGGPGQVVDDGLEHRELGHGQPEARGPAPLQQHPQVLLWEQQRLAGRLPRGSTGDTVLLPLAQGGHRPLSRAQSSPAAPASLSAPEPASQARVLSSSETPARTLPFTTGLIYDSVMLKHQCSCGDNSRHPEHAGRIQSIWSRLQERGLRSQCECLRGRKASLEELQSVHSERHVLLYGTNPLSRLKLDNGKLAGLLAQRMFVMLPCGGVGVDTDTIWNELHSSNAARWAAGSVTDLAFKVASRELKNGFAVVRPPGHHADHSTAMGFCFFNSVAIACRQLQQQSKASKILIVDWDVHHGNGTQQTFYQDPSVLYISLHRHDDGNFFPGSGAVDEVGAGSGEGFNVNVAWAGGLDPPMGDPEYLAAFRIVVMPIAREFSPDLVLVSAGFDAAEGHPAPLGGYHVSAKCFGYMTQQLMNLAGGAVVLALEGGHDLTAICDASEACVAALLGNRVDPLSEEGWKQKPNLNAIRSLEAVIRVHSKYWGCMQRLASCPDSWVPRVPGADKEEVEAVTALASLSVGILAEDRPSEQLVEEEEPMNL
Chain of UniProt O60725 (O60725 whole entry, looked up): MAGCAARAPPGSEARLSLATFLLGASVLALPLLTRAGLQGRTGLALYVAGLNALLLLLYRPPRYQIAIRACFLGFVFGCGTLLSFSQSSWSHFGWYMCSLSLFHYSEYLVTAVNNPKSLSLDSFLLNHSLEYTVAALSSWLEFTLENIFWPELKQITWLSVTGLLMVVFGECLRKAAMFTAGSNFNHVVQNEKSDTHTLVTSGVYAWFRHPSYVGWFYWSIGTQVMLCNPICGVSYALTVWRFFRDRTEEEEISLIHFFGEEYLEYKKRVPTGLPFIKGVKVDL
Chain of UniProt Q10471 (Q10471 whole entry, looked up): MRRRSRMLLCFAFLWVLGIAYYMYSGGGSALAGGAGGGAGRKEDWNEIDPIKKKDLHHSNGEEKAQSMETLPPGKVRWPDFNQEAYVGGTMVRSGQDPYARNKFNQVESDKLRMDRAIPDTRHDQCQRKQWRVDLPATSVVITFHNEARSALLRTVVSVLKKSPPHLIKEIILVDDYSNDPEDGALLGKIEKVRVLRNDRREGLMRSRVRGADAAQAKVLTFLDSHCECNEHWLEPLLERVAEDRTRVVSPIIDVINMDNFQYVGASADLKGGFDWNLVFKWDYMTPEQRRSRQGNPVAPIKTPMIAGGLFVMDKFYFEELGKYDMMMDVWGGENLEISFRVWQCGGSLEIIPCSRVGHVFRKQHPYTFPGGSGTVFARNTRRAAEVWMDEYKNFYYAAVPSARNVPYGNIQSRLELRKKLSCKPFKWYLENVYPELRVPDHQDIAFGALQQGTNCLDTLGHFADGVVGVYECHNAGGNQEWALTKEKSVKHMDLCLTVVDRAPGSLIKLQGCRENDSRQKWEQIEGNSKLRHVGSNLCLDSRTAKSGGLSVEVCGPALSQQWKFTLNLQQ
Chain of UniProt O00165 (O00165 whole entry, looked up): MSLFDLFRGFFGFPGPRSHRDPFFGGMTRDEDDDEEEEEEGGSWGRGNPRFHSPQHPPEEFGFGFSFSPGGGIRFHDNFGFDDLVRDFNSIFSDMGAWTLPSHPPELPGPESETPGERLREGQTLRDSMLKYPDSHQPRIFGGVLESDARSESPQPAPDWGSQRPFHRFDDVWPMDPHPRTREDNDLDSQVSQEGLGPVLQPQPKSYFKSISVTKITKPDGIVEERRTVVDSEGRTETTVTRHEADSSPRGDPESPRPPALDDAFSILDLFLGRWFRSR

log2 fold change, inactive:
FKBP3 (UniProt Q00688) 0.023
GPX4 (UniProt P36969) 0.099
HEXA (UniProt P06865) -0.179
HECTD1 (UniProt Q9ULT8) -0.091
GLUD2 (UniProt P49448) -0.041
GBF1 (UniProt Q92538) -0.088
HIKESHI (UniProt Q53FT3) -0.007
HBZ (UniProt P02008) 0.102
HIP1 (UniProt O00291) -0.056
HADHB (UniProt P55084) 0.37
GTPBP6 (UniProt O43824) 0.204
GSTO1 (UniProt P78417) 0.066
GYG1 (UniProt P46976) -0.114
GMEB1 (UniProt Q9Y692) -0.044
GALNT2 (UniProt Q10471) -0.021
GCC2 (UniProt Q8IWJ2) -0.075
GGT7 (UniProt Q9UJ14) 0.095
HDAC7 isoform 5 (UniProt Q8WUI4) 0.108
HSPA8 (UniProt E9PK54) 0.141
HIST2H3A (UniProt Q71DI3) -0.225
FLNA (UniProt P21333) -0.112
H2AFX (UniProt P16104) -0.008
GTF2A1 (UniProt P52655) 0.022
GATA1 (UniProt P15976) 0.047
GALNT1 (UniProt Q10472) 0.048
FMC1 (UniProt Q96HJ9) 0.01
GDE1 (UniProt Q9NZC3) 0.067
IDH3A (UniProt P50213) 0.034
FARS2 (UniProt O95363) -0.182
FYB1 isoform 3 (UniProt O15117) -0.069

log2 fold change, active:
GOLPH3 (UniProt Q9H4A6) 0.31
ICMT (UniProt O60725) -0.472
FANCD2 isoform 1 (UniProt Q9BXW9) -0.354
HAX1 (UniProt O00165) -0.498

Compound: CC(C)C[C@@H](C=O)NC(=O)[C@H](CC(C)C)NC(=O)[C@H](CC(C)C)NC(=O)OCc1ccccc1
Assay: as above
Summary of the method: as §1

log2 fold change, inactive:
FKBP3 (UniProt Q00688) -0.014
HEXA (UniProt P06865) 0.032
HECTD1 (UniProt Q9ULT8) 0.141
GLUD2 (UniProt P49448) 0.014
GBF1 (UniProt Q92538) 0.015
HIKESHI (UniProt Q53FT3) -0.194
HBZ (UniProt P02008) -0.019
HIP1 (UniProt O00291) 0.079
HADHB (UniProt P55084) -0.106
GTPBP6 (UniProt O43824) 0.024
GOLPH3 (UniProt Q9H4A6) -0.005
GSTO1 (UniProt P78417) -0.045
GYG1 (UniProt P46976) 0.064
ICMT (UniProt O60725) -0.051
FANCD2 isoform 1 (UniProt Q9BXW9) -0.266
GMEB1 (UniProt Q9Y692) -0.031
GALNT2 (UniProt Q10471) -0.02
GCC2 (UniProt Q8IWJ2) 0.111
HAX1 (UniProt O00165) 0.045
GGT7 (UniProt Q9UJ14) 0.001
HDAC7 isoform 5 (UniProt Q8WUI4) 0.036
HSPA8 (UniProt E9PK54) 0.074
HIST2H3A (UniProt Q71DI3) 0.18
FLNA (UniProt P21333) 0.049
H2AFX (UniProt P16104) 0.308
GTF2A1 (UniProt P52655) -0.06
GATA1 (UniProt P15976) 0.088
GALNT1 (UniProt Q10472) -0.141
FMC1 (UniProt Q96HJ9) 0.125
GDE1 (UniProt Q9NZC3) 0.049
IDH3A (UniProt P50213) 0
FARS2 (UniProt O95363) -0.001
FYB1 isoform 3 (UniProt O15117) 0.226

log2 fold change, active:
GPX4 (UniProt P36969) -0.462

Compound: CC(C)N(C[C@H]1O[C@@H](n2cnc3c(N)ncnc32)[C@H](O)[C@@H]1O)[C@H]1C[C@@H](CCc2nc3cc(C(C)(C)C)ccc3[nH]2)C1 [pinometostat]
Assay: as above
Summary of the method: as §1

log2 fold change, inactive:
FKBP3 (UniProt Q00688) -0.057
GPX4 (UniProt P36969) -0.078
HEXA (UniProt P06865) -0.043
HECTD1 (UniProt Q9ULT8) 0.079
GLUD2 (UniProt P49448) -0.013
GBF1 (UniProt Q92538) 0.115
HIKESHI (UniProt Q53FT3) 0.062
HBZ (UniProt P02008) -0.017
HIP1 (UniProt O00291) 0.045
HADHB (UniProt P55084) -0.05
GTPBP6 (UniProt O43824) 0.062
GOLPH3 (UniProt Q9H4A6) -0.013
GSTO1 (UniProt P78417) -0.047
GYG1 (UniProt P46976) 0.125
ICMT (UniProt O60725) -0.02
FANCD2 isoform 1 (UniProt Q9BXW9) 0.062
GMEB1 (UniProt Q9Y692) 0.022
GALNT2 (UniProt Q10471) -0.02
GCC2 (UniProt Q8IWJ2) 0.198
HAX1 (UniProt O00165) 0.107
GGT7 (UniProt Q9UJ14) -0.005
HDAC7 isoform 5 (UniProt Q8WUI4) 0.035
HSPA8 (UniProt E9PK54) 0.001
HIST2H3A (UniProt Q71DI3) 0.29
FLNA (UniProt P21333) 0.081
H2AFX (UniProt P16104) 0.368
GTF2A1 (UniProt P52655) 0.035
GATA1 (UniProt P15976) 0.027
GALNT1 (UniProt Q10472) -0.025
FMC1 (UniProt Q96HJ9) 0.047
GDE1 (UniProt Q9NZC3) 0.054
IDH3A (UniProt P50213) -0.029
FARS2 (UniProt O95363) 0.002
FYB1 isoform 3 (UniProt O15117) 0.002
